In PubChem BioAssay (NCI):
This is part of a sample that, as a whole, favours compounds with a hit. Of some 83,000 tested, about 20% had one in any assay.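 Testing used 96-well plates and a 48-hour single-concentration exposure. Example: -40 means 40% of the starting cells died.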 Active and inactive are the calls of the source. How the source made its calls: active means growth percent below 10; inactive means the rest.

Tests used:
Experiment in all cases: NCI-60 one-dose screen, 48 h (100 = growth as untreated, 0 = no growth, -100 = all killed)
Conditions in all cases: 10 µM unless noted
T-47D breast = test system: T-47D breast
BT-549 breast = test system: BT-549 breast
MDA-MB-435 melanoma = test system: MDA-MB-435 melanoma
SW-620 colon = test system: SW-620 colon
MCF7 breast = test system: MCF7 breast
HCT-116 colon = test system: HCT-116 colon
HCC-2998 colon = test system: HCC-2998 colon
KM12 colon = test system: KM12 colon

Measured: growth

O=C(CCCCCNC(=O)c1cc(=O)c(O)co1)Nc1ccccc1
inactive: T-47D breast 104% | BT-549 breast 95.9% | MDA-MB-435 melanoma 100% | SW-620 colon 101% | MCF7 breast 88.6% | HCT-116 colon 97.6% | HCC-2998 colon 101% | KM12 colon 100%

CC(=O)Oc1ccc(OC(C)=O)c2ccccc12
active: T-47D breast -49.6%
inactive: BT-549 breast 96.8% | MDA-MB-435 melanoma 95.8% | SW-620 colon 109% | MCF7 breast 57.3% | HCT-116 colon 51.6% | HCC-2998 colon 103% | KM12 colon 100%

O=C(/C=C/c1cccc(Cl)c1Cl)Nc1ncc(Cc2ccccc2Cl)s1
inactive: T-47D breast 43.8% | BT-549 breast 76.7% | SW-620 colon 27% | MCF7 breast 12.7% | HCT-116 colon 24.2% | HCC-2998 colon 76.3% | KM12 colon 28.8%
active: MDA-MB-435 melanoma -46.5%

O=S(=O)(NCCCNc1nccc(-c2c(-c3cccc(F)c3)nc3occn23)n1)c1ccc(F)cc1
inactive: BT-549 breast 69.4% | MDA-MB-435 melanoma 25.6% | SW-620 colon 67.7% | MCF7 breast 60.1% | HCT-116 colon 34% | HCC-2998 colon 77.3% | KM12 colon 40.4%
active: T-47D breast 6.92%
